The full list was thinned out, with hits kept by preference.
GluA2 TARP mod: modulators of AMPA receptor GluA2-stargazin complexes; O88602+P19491; HEK293 GluA2+stargazin, membrane potential dye (FDSS), glutamate EC50; hits were called plate by plate, in both directions; calls only at 30 µM; 3.5% of 40,000 active;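 active = any of four per-well response measures lying three or more SD from its plate-wide compound average, in either direction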
GIRK2 activator: GIRK2 channel activators by thallium flux; HEK293 GIRK2/NPY4 cells, thallium flux fluorescence; activation (% efficacy), % for hits at 37.5 µM; 34,000 tested, under 10 active; AID 1259324;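 active = primary screen hit, no activity in plain HEK293 cells, and in GIRK2-only cells above 5% efficacy rising with concentration; inactive = the rest, including fluorescent compounds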;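 also: efficacy is normalized control-subtracted fluorescence 15 s after thallium addition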
Large screens that a line does not name were inactive.

COc1ccc(NC2(C#N)CCCCC2)cc1	GluA2 TARP mod active
CN(C)CC#CCNS(=O)(=O)c1ccc(Br)cc1	none (no result: GIRK2 activator)
CN(C)CC#CCNS(=O)(=O)C1CC1	none
COc1cccc(/C=C2\Oc3cc(OC(=O)N(C)C)ccc3C2=O)c1	none (no result: GIRK2 activator)
Cc1ccccc1OCC(=O)N1CCN(CCn2ccnc2)CC1	none (no result: GluA2 TARP mod)
CC(=O)Nc1ccc(C(=O)NCC#CCN(C)C)cc1	none (no result: GIRK2 activator)
CCOc1ccc(-n2nnnc2CN2CCN(C(=O)COc3ccccc3F)CC2)cc1	none
c1nc(N2CCNCC2)c2cn[nH]c2n1	GluA2 TARP mod active
COc1ccc(/C=C2\Oc3cc(OC(=O)N(C)C)ccc3C2=O)cc1OC	GluA2 TARP mod active (no result: GIRK2 activator)
